Assay outcomes: PubChem BioAssay, National Center for Advancing Translational Sciences (NCATS)
IL-1B inflam inh = qHTS for Inhibitors of Inflammasome Signaling: IL-1-beta AlphaLISA Primary Screen; THP-1 LPS/ATP IL-1B secretion, AlphaLISA, 16 h; hits give low values; activity change, % at 57.5 µM; hit rate 4.7% among 360,000; in the data active = activity change below about -50%; inconclusive = mostly about -30% to -49%; note: % is set by controls: 0 for no effect and ±100 for the full control effect
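Secreted IL-1B measured by AlphaLISA bead assay after 16 h compound exposure of THP-1 cells; compounds (final up to 57.5 uM) added 1 h before LPS (250 ng/mL) and ATP (1.25 mM) stimulation; lower signal means less secretion.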
TGFb SMAD3 inh = qHTS for Inhibitors of TGF-b | HepG2 CAGA-GFP TGF-b/SMAD3 reporter, GFP fluorescence, 18 h; TGF-beta stimulated, 500 pg/mL final | Potency, µM (top dose mostly 46.1 µM), without a hit: top-dose activity, negative = inhibition, hits mostly inhibitors | hit rate 1.2% among 410,000 | AID 588855, 2011; note: potency is the fitted concentration of half-maximal effect; % is set by controls: 0 for no effect and ±100 for the full control effect; nearly all actives have a fitted effect of over 65% in size
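HEPG2 CAGA-GFP cells (1000/well, DMEM with 1% FBS) were pre-incubated 2 h at 37 degrees C, given compound by pin tool, then stimulated with TGF-beta at 500 pg/mL final for 18 h before per-cell GFP fluorescence imaging.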
HepG2 tox-1 = qHTS for Inhibitors of TGF-b: Cytotox Counterscreen; HepG2 CAGA-GFP viability, ATP luminescence, 18 h; Potency, µM (top dose mostly 46.1 µM), without a hit: at the highest dose activity change, negative = cytotoxicity, actives largely listed as cytotoxic; hit rate 0.76% among 410,000; note: potency is the fitted concentration of half-maximal effect
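HepG2 CAGA-GFP cells (1000/well, DMEM with 1% FBS) received compound, then TGF-beta at 500 pg/mL final, and were incubated 18 hours at 37 degrees C. Viability was read by CellTiter-Glo luminescence. Media-only wells were set as complete cell-killing and DMSO as no toxicity.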
TDP1 cell CPT = qHTS for Inhibitors of human tyrosyl-DNA phosphodiesterase 1 (TDP1): qHTS in cells in presence of CPT | Potency, µM (series often up to 46.2 µM), for inactives: top-dose activity change, negative = growth inhibition, usual class: inhibitors | chicken DT40 Tdp1-/-;hTDP1 cells + 20 nM CPT, ATP luminescence, 48 h | hit rate 12% among 420,000; note: potency is the fitted concentration of half-maximal effect; % is set by controls: 0 for no effect and ±100 for the full control effect; nearly all actives have a fitted effect of over 55% in size
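Chicken DT40 Tdp1-/- cells complemented with human TDP1, 400 cells/well, exposed to compounds plus 20 nM camptothecin for at least 48 h at 37 C; viability read as ATP content by CellTiter-Glo luminescence.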
TDP1 cell noCPT = qHTS for Inhibitors of human tyrosyl-DNA phosphodiesterase 1 (TDP1): qHTS in cells in absence of CPT. AID 686978, 2013. hit rate 15% among 420,000. DT40 Tdp1-/- hTDP1 cells, no CPT, ATP luminescence, 48 h. Potency, µM (series often up to 46.2 µM), for inactives: at the highest dose activity change, negative = growth inhibition, usual class: inhibitors; note: potency is the fitted concentration of half-maximal effect; % is set by controls: 0 for no effect and ±100 for the full control effect; nearly all actives have a fitted effect of over 55% in size
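Growth of hTDP1-complemented DT40 Tdp1-knockout cells is measured by ATP luminescence after at least 48 hr compound exposure at 37 °C, with DMSO substituting for the 20 nM CPT used in the parallel screen.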
TDP1 inh = qHTS Assay for Inhibitors of Tyrosyl-DNA Phosphodiesterase (TDP1); Tyrosyl-DNA phosphodiesterase 1 (Homo sapiens), Q9NUW8; recombinant TDP1, AlphaScreen DNA substrate cleavage; Potency, µM (doses to about 130 µM), for the others: at the top dose activity change, negative = inhibition, most hits filed as inhibitors; hit rate 0.28% among 350,000; note: potency is the fitted concentration of half-maximal effect; % is set by controls: 0 for no effect and ±100 for the full control effect; nearly all actives have a fitted effect of over 40% in size
Target sequence (Q9NUW8 whole entry, looked up): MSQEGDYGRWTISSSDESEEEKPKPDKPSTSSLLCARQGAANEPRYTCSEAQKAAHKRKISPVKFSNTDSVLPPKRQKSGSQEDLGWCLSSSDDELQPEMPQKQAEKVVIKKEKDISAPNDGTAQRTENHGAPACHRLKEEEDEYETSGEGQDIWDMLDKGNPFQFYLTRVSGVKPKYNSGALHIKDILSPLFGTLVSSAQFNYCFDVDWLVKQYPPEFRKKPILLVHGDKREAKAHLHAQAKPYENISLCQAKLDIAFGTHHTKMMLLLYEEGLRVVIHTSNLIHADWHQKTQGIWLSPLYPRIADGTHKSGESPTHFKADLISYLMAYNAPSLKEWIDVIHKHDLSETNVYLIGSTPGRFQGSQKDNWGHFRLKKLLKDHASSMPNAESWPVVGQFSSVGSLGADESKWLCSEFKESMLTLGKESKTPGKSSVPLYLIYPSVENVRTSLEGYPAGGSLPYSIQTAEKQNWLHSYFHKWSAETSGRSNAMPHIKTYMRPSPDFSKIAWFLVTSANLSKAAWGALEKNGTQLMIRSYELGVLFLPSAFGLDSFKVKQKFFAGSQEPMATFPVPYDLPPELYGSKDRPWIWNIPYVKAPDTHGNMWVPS
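Signal: AlphaScreen proximity between streptavidin donor and anti-FITC acceptor beads on intact substrate. Reaction: Tdp1 1 nM, substrate 15 nM final, 5 min RT after 15 min compound preincubation.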
TGFb confirm = qHTS for Inhibitors of TGF-b: Confirmation of Cherry Picks | shares compounds with TGFb SMAD3 inh | HepG2 CAGA-GFP TGF-b reporter, GFP fluorescence, 18 h; cells stimulated with TGF-beta, 500 pg/mL | AID 720534, 2013 | Potency, µM (doses to about 46.1 µM), without a hit: top-dose activity, negative = inhibition, usual class: inhibitors | hit rate 63% among 1,600; note: potency is the fitted concentration of half-maximal effect; % is set by controls: 0 for no effect and ±100 for the full control effect; nearly all actives have a fitted effect of over 65% in size
HepG2 tox-2 = qHTS for Inhibitors of TGF-b: Cytotox Counterscreen for Cherry Picks; shares compounds with TGFb SMAD3 inh; HepG2 CAGA-GFP viability, ATP luminescence, 18 h; cells stimulated with TGF-beta, 500 pg/mL; Potency, µM (titrated, usually from 46.1 µM), without a hit: top-dose activity, negative = cytotoxicity, actives largely listed as inhibitors; hit rate 27% among 1,600; note: potency is the fitted concentration of half-maximal effect; % is set by controls: 0 for no effect and ±100 for the full control effect; nearly all actives have a fitted effect of over 70% in size
CCL64 TGFb inh = qHTS for Inhibitors of TGF-b: CCL64 Cells Orthogonal Assay for Cherry Picks; shares compounds with TGFb SMAD3 inh; CCL64 CAGA-GFP reporter, TGF-b stimulated, GFP fluorescence, 18 h; Potency, µM (titrated, usually from 46.1 µM), without a hit: top-dose activity, negative = inhibition, hits mostly inhibitors; hit rate 41% among 1,600; AID 720536, 2013; note: potency is the fitted concentration of half-maximal effect; nearly all actives have a fitted effect of over 65% in size
TGFb COP inh = qHTS for Inhibitors of TGF-b: Hit Validation in HepG2 Cells using COP promoter; hit rate 3% among 1,600; HepG2 COP-GFP TGF-b reporter, GFP fluorescence, 18 h; cells stimulated by added recombinant TGF-beta; Potency, µM (top dose mostly 46.1 µM), without a hit: at the highest dose activity, negative = inhibition, usual class: inhibitors; shares compounds with TGFb SMAD3 inh; note: potency is the fitted concentration of half-maximal effect; nearly all actives have a fitted effect of over 70% in size
* = called active by the depositor; ? = inconclusive; nt = no result given; [ ] = dose if it differs, or a comment. A selection: hits, their analogues and other compounds. The true share with any hit is near 18%. Unless noted, calls come from the whole dose curve; as a rule, active = well fitted curve in the direction sought with a large enough effect; inconclusive = small, poorly fitted or top-dose-only effect, or another doubt; inactive = no such curve, though single readings can be large; an effect the other way counts as inactive or inconclusive.

SMILES	IL-1B inflam inh	TGFb SMAD3 inh	HepG2 tox-1	TDP1 cell CPT	TDP1 cell noCPT	TDP1 inh	TGFb confirm	HepG2 tox-2	CCL64 TGFb inh	TGFb COP inh
Cc1ccccc1OCCNC(=O)c1ccccc1Sc1ccccc1C#N	-17	10µM*	-26%	-21%	16µM*	-2%	-25%	-6%	-16%	-1%
Cc1cccc(/C=C(\c2nc3ccccc3[nH]2)S(=O)(=O)c2ccccc2)c1	-110*	10µM*	-92%	4.1µM*	2.6µM*	-2%	4.6µM*	4.6µM*	5.8µM*	?
CCOc1ccc(CCN2C(=S)N([C@@H](CC(C)C)CN3CCC[C@@H]3CN3C(=S)NC[C@@H]3Cc3ccccc3)C[C@@H]2Cc2ccc(O)cc2)cc1	-65*	7.9µM*	-16%	15µM*	13µM*	nt	?	?	?	27%
CSc1ccc(C(=O)C2CCCN(C(=O)c3ccsc3)C2)cc1 (centres undefined)	0	-28%	-28%	?	?	-2%	nt	nt	nt	nt
COC(=O)c1ccccc1NC1=C/C(=N\S(=O)(=O)c2cccs2)c2ccccc2C1=O	-92*	?	-23%	3.3µM*	5.8µM*	12%	7.3µM*	15µM*	3.3µM*	16µM*
COc1ccc(CNC(=O)c2ccc(-c3ccccc3)cc2)cc1	1	12%	11%	-12%	-7%	-1%	nt	nt	nt	nt
CCCn1c(=O)c2sccc2n2c(CCCC(=O)NC3CCC(C)CC3)nnc12 (centres undefined)	nt	-20%	4%	-16%	-22%	0%	nt	nt	nt	nt
COc1ccc(S(=O)(=O)N2CC(O)CC2C(=O)Nc2cccnc2)cc1 (centres undefined)	2	17%	16%	10%	-2%	5%	nt	nt	nt	nt
O=C1C=C(Nc2ccccc2)C(=O)c2ccccc21	0	4µM*	5µM*	13µM*	?	8%	6.5µM*	15µM*	?	-65%
Cc1ccc(-c2ccc(SCC(=O)Nc3ccc4c(c3)OCCO4)nn2)cc1	-7	3.2µM*	-21%	?	?	-3%	21µM*	3%	8%	-6%
COCCn1c(SCc2ccc(F)cc2)nc2c1c(=O)[nH]c(=O)n2C	-8	-1%	-32%	-26%	-3%	5%	nt	nt	nt	nt
Cc1cccc(OCc2nnc(SCC(=O)Nc3ccc(C)cc3C)o2)c1	nt	10%	-4%	-21%	?	nt	nt	nt	nt	nt
CCOc1ccccc1-n1c(CNc2ccc(F)cc2)nnc1SCC(=O)NCc1ccco1	-15	8.9µM*	2%	-28%	-21%	0%[56.1 µM]	?	-2%	0%	4%
O=C(Nc1nnc(SCc2ccc(F)cc2)s1)c1ccccn1	0	1.6µM*	-32%	2.6µM*	5.2µM*	8%	?	?	18µM*	55%
CNc1nc(-c2ccccc2C)nc2ccccc12	nt	nt	nt	?	-20%	nt	nt	nt	nt	nt
O=C1NC(Cc2ccc(O)cc2)c2nc3ccc(Cl)cc3c(=O)n2-c2cc3ccccc3cc21 (centres undefined)	20	7.9µM*	13%	6.5µM*	5.2µM*	nt	8.2µM*	?	5.8µM*	45%
CC(C)c1cc2c(s1)c1cnn(Cc3ccccc3F)c(=O)c1n2C	nt	nt	nt	nt	nt	-5%	nt	nt	nt	nt
CC(C)C(=O)Nc1c(C(=O)N2CCN(c3ncccn3)CC2)oc2ccccc12	-11	0%	14%	-23%	-11%	5%	nt	nt	nt	nt
N#CC(c1ccc(Cl)cc1)c1ccc2c(C(F)(F)F)cc(C(F)(F)F)nc2n1 (centres undefined)	-105*	3.5µM*	-38%	0.65µM*	0.58µM*	8%	5.2µM*	6.5µM*	1.5µM*	103%
NC1=NC[C@@H](Cc2ccc(O)cc2)N1CCC12CC3CC(CC(C3)C1)C2	-6	10µM*	-64%	21µM*	21µM*	nt	-17%	-17%	9%	0%
Fc1ccc(Nc2c3c(nc4nncn24)CCC3)cc1	nt	nt	-1%	-6%	-22%	9%	nt	nt	nt	nt
